Experimental data reported in PubChem BioAssay (NCI).
This is part of a sample that, as a whole, favours compounds with a hit. Of some 83,000 tested, about 20% had one in any assay.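 Assay: single dose, 48 h. Readout: percent growth (0 = no net growth; negative = cell death). Active: <10.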 The source made the active and inactive calls.

Columns and labels:
Experiment in all cases: NCI-60 one-dose screen, 48 h (100 = growth as untreated, 0 = no growth, -100 = all killed)
Conditions in all cases: 10 µM unless noted
SK-MEL-2 melanoma = test system: SK-MEL-2 melanoma
EKVX NSCLC = test system: EKVX NSCLC
SN12C renal = test system: SN12C renal
UO-31 renal = test system: UO-31 renal
TK-10 renal = test system: TK-10 renal
ACHN renal = test system: ACHN renal
CAKI-1 renal = test system: CAKI-1 renal
A498 renal = test system: A498 renal
CCRF-CEM leukemia = test system: CCRF-CEM leukemia
MOLT-4 leukemia = test system: MOLT-4 leukemia
SR leukemia = test system: SR leukemia
RPMI-8226 leukemia = test system: RPMI-8226 leukemia
OVCAR-8 ovarian = test system: OVCAR-8 ovarian
OVCAR-5 ovarian = test system: OVCAR-5 ovarian
OVCAR-4 ovarian = test system: OVCAR-4 ovarian
SK-OV-3 ovarian = test system: SK-OV-3 ovarian
IGROV1 ovarian = test system: IGROV1 ovarian
OVCAR-3 ovarian = test system: OVCAR-3 ovarian
HS 578T breast = test system: HS 578T breast
NCI/ADR-RES ovarian = test system: NCI/ADR-RES ovarian

Measured: growth

C/C(=C(\c1ccc(OCCN2CCCCCC2)cc1)c1ccc(OC(=O)Cc2ccccc2)cc1)c1ccc(Cl)cc1
inactive: SK-MEL-2 melanoma 52.9% | EKVX NSCLC 56.4% | SN12C renal 28.9% | UO-31 renal 44.1% | TK-10 renal 68.6% | ACHN renal 62.3% | CAKI-1 renal 48.7% | A498 renal 79% | OVCAR-5 ovarian 67.6% | OVCAR-4 ovarian 36.7% | SK-OV-3 ovarian 60.7% | IGROV1 ovarian 64.5% | OVCAR-3 ovarian 19.8% | HS 578T breast 23.4% | NCI/ADR-RES ovarian 56.6%
active: CCRF-CEM leukemia 6.31% | MOLT-4 leukemia -6.79% | SR leukemia -44.9% | RPMI-8226 leukemia -40.2% | OVCAR-8 ovarian 9.9%

Cc1ccc(C(=O)c2ccc(CC(=O)N/N=C/c3ccc(O)cc3O)n2C)cc1
inactive: SK-MEL-2 melanoma 59.5% | EKVX NSCLC 34.2% | SN12C renal 55.7% | UO-31 renal 19.8% | TK-10 renal 52.9% | ACHN renal 16.5% | CAKI-1 renal 46.6% | A498 renal 87.4% | CCRF-CEM leukemia 16.8% | MOLT-4 leukemia 12.6% | SR leukemia 17.3% | RPMI-8226 leukemia 48.4% | OVCAR-8 ovarian 48.4% | OVCAR-5 ovarian 63.4% | OVCAR-4 ovarian 20.7% | SK-OV-3 ovarian 45.1% | IGROV1 ovarian 41.7% | OVCAR-3 ovarian 37.2% | HS 578T breast 74.9% | NCI/ADR-RES ovarian 34.6%

COc1cc(C(=O)/C=C/c2ccc(N3CCN(C)CC3)cc2)cc(OC)c1OC
inactive: SK-MEL-2 melanoma 107% | EKVX NSCLC 88.6% | SN12C renal 98.5% | UO-31 renal 73.2% | TK-10 renal 110% | ACHN renal 97.6% | CAKI-1 renal 90.9% | A498 renal 108% | CCRF-CEM leukemia 105% | MOLT-4 leukemia 98% | SR leukemia 91.2% | RPMI-8226 leukemia 107% | OVCAR-8 ovarian 98% | OVCAR-5 ovarian 96.5% | OVCAR-4 ovarian 101% | SK-OV-3 ovarian 100% | IGROV1 ovarian 94.8% | OVCAR-3 ovarian 98.6% | HS 578T breast 94.3% | NCI/ADR-RES ovarian 95.2%

CCC/C(=N\NC(N)=O)C(OC)OC
inactive: SK-MEL-2 melanoma 104% | EKVX NSCLC 111% | SN12C renal 107% | UO-31 renal 89.3% | TK-10 renal 85.3% | ACHN renal 105% | CAKI-1 renal 114% | A498 renal 91.1% | CCRF-CEM leukemia 106% | MOLT-4 leukemia 121% | SR leukemia 120% | RPMI-8226 leukemia 121% | OVCAR-8 ovarian 98.6% | OVCAR-5 ovarian 97.1% | OVCAR-4 ovarian 89% | SK-OV-3 ovarian 116% | IGROV1 ovarian 123% | OVCAR-3 ovarian 104% | HS 578T breast 125% | NCI/ADR-RES ovarian 99.6%

CCCCSCC(=O)c1ccccc1
inactive: SK-MEL-2 melanoma 85.2% | EKVX NSCLC 99% | SN12C renal 103% | UO-31 renal 85% | TK-10 renal 86.1% | ACHN renal 101% | CAKI-1 renal 94.4% | A498 renal 106% | CCRF-CEM leukemia 91.9% | MOLT-4 leukemia 92.9% | SR leukemia 88.3% | RPMI-8226 leukemia 106% | OVCAR-8 ovarian 94.2% | OVCAR-5 ovarian 95.2% | OVCAR-4 ovarian 100% | SK-OV-3 ovarian 81.4% | IGROV1 ovarian 99.3% | OVCAR-3 ovarian 99.3% | HS 578T breast 110% | NCI/ADR-RES ovarian 97.9%

COc1cc(-c2cc(-c3ccc(Nc4ncnc5cc(Cl)ccc45)cc3)nc(N3CCN(C)CC3)n2)cc(OC)c1OC
inactive: SK-MEL-2 melanoma 93.4% | EKVX NSCLC 102% | SN12C renal 88.6% | UO-31 renal 23.4% | TK-10 renal 136% | ACHN renal 75.4% | CAKI-1 renal 91% | A498 renal 102% | CCRF-CEM leukemia 52.5% | MOLT-4 leukemia 58.1% | SR leukemia 42.7% | RPMI-8226 leukemia 76.2% | OVCAR-8 ovarian 35.1% | OVCAR-5 ovarian 103% | OVCAR-4 ovarian 58.9% | SK-OV-3 ovarian 114% | IGROV1 ovarian 81.3% | OVCAR-3 ovarian 105% | HS 578T breast 73.2% | NCI/ADR-RES ovarian 85.3%

CN(C)c1ccc(/C=C/C(=O)c2ccccc2)cc1
inactive: SK-MEL-2 melanoma 93.5% | EKVX NSCLC 97.9% | SN12C renal 84.8% | UO-31 renal 67.5% | TK-10 renal 74.5% | ACHN renal 109% | CAKI-1 renal 97.1% | A498 renal 74% | CCRF-CEM leukemia 66.1% | MOLT-4 leukemia 76.3% | SR leukemia 25.1% | RPMI-8226 leukemia 76.4% | OVCAR-8 ovarian 93.1% | OVCAR-5 ovarian 113% | OVCAR-4 ovarian 101% | SK-OV-3 ovarian 96.9% | IGROV1 ovarian 99.2% | OVCAR-3 ovarian 90.2% | HS 578T breast 98.4% | NCI/ADR-RES ovarian 81.3%

COc1cc(/C=N/Nc2ccccc2F)cc(OC)c1OC
inactive: SK-MEL-2 melanoma 90.2% | EKVX NSCLC 87.4% | SN12C renal 97.1% | UO-31 renal 68.8% | TK-10 renal 157% | ACHN renal 81.3% | CAKI-1 renal 50.8% | A498 renal 92.8% | CCRF-CEM leukemia 75.2% | MOLT-4 leukemia 83.9% | SR leukemia 90.9% | RPMI-8226 leukemia 83.8% | OVCAR-8 ovarian 92% | OVCAR-5 ovarian 94.6% | OVCAR-4 ovarian 92.3% | SK-OV-3 ovarian 111% | IGROV1 ovarian 86.1% | OVCAR-3 ovarian 108% | HS 578T breast 94.9% | NCI/ADR-RES ovarian 99.6%

COc1ccc(NC(=O)c2ccc(C(=O)Nc3ccc(OC)cc3OC)cc2)c(OC)c1
inactive: SK-MEL-2 melanoma 80.4% | EKVX NSCLC 73.7% | SN12C renal 65% | UO-31 renal 52.4% | TK-10 renal 69.7% | ACHN renal 71.9% | CAKI-1 renal 68.1% | A498 renal 58.6% | CCRF-CEM leukemia 90% | MOLT-4 leukemia 94.3% | SR leukemia 87.9% | RPMI-8226 leukemia 80.1% | OVCAR-8 ovarian 44.5% | OVCAR-5 ovarian 81.2% | OVCAR-4 ovarian 88.2% | SK-OV-3 ovarian 43.8% | IGROV1 ovarian 54.7% | OVCAR-3 ovarian 90.6% | HS 578T breast 39.3% | NCI/ADR-RES ovarian 79.6%

N#Cc1c(-c2ccccc2)nc2c(c(-c3ccccc3)nn2-c2ccccc2)c1-c1ccc(N2CCOCC2)cc1
inactive: SK-MEL-2 melanoma 102% | EKVX NSCLC 103% | SN12C renal 93.4% | UO-31 renal 70.3% | TK-10 renal 101% | ACHN renal 103% | CAKI-1 renal 81.8% | A498 renal 95.1% | CCRF-CEM leukemia 64.6% | MOLT-4 leukemia 62.7% | SR leukemia 24.5% | RPMI-8226 leukemia 76% | OVCAR-8 ovarian 99% | OVCAR-5 ovarian 102% | OVCAR-4 ovarian 103% | SK-OV-3 ovarian 108% | IGROV1 ovarian 87.7% | OVCAR-3 ovarian 96% | HS 578T breast 104% | NCI/ADR-RES ovarian 94.6%

Clc1ccc(-c2cn3ccsc3n2)c(Cl)c1Cl
inactive: SK-MEL-2 melanoma 88.6% | EKVX NSCLC 65.2% | SN12C renal 77.9% | UO-31 renal 70.1% | TK-10 renal 105% | ACHN renal 90.1% | CAKI-1 renal 71.8% | A498 renal 76.7% | CCRF-CEM leukemia 93.6% | MOLT-4 leukemia 80.4% | SR leukemia 49.9% | RPMI-8226 leukemia 67.5% | OVCAR-8 ovarian 95.7% | OVCAR-5 ovarian 88.5% | OVCAR-4 ovarian 74.1% | SK-OV-3 ovarian 118% | IGROV1 ovarian 77.2% | OVCAR-3 ovarian 93.3% | HS 578T breast 84.3% | NCI/ADR-RES ovarian 99.6%

CCCCCCCCNc1cc2c3c(c1)CCCN3CCC2
inactive: EKVX NSCLC 10% | UO-31 renal 61% | TK-10 renal 41.7% | ACHN renal 30.9% | CAKI-1 renal 38.6% | A498 renal 80.2% | CCRF-CEM leukemia 42.8% | MOLT-4 leukemia 27.5% | SR leukemia 26% | RPMI-8226 leukemia 12.3% | OVCAR-8 ovarian 15.8% | OVCAR-5 ovarian 17.6% | OVCAR-4 ovarian 35.2% | SK-OV-3 ovarian 10.7% | IGROV1 ovarian 29.7% | HS 578T breast 23.3% | NCI/ADR-RES ovarian 70.7%
active: SK-MEL-2 melanoma -46.6% | SN12C renal 9.8% | OVCAR-3 ovarian 4.22%

C(/C=C/c1ccccc1)=Nc1ccc(CCc2ccc(N=C/C=C/c3ccccc3)cc2)cc1
active: ACHN renal 6.67%
inactive: SK-MEL-2 melanoma 41.5% | EKVX NSCLC 121% | SN12C renal 92.7% | UO-31 renal 86.4% | TK-10 renal 93.8% | CAKI-1 renal 41.7% | A498 renal 109% | CCRF-CEM leukemia 95.3% | MOLT-4 leukemia 78.2% | SR leukemia 47.3% | RPMI-8226 leukemia 94.5% | OVCAR-8 ovarian 83.5% | OVCAR-5 ovarian 93.6% | OVCAR-4 ovarian 101% | SK-OV-3 ovarian 98.6% | IGROV1 ovarian 85.8% | OVCAR-3 ovarian 132% | HS 578T breast 108% | NCI/ADR-RES ovarian 80.9%

COc1ccc(-c2cc(-c3ccc(OC)cc3)nc(NCCCNc3ccnc4cc(Cl)ccc34)n2)cc1
active: SN12C renal -62.3% | CCRF-CEM leukemia 3.08% | MOLT-4 leukemia 1.68% | SR leukemia 5.81% | RPMI-8226 leukemia 7.42% | OVCAR-8 ovarian -51.3% | OVCAR-4 ovarian -16.5% | IGROV1 ovarian -62.6%
inactive: SK-MEL-2 melanoma 83.9% | EKVX NSCLC 80.4% | UO-31 renal 48.9% | TK-10 renal 127% | ACHN renal 96.2% | CAKI-1 renal 75.3% | A498 renal 23.2% | OVCAR-5 ovarian 105% | SK-OV-3 ovarian 76.8% | OVCAR-3 ovarian 91.7% | HS 578T breast 83.5% | NCI/ADR-RES ovarian 71.7%

CCCCCCNc1nc(NCCCCCC)c2[nH]c(NCCCCCC)nc2n1
inactive: SK-MEL-2 melanoma 30.2% | EKVX NSCLC 44% | SN12C renal 26.5% | UO-31 renal 80.9% | TK-10 renal 116% | ACHN renal 100% | CAKI-1 renal 74.1% | A498 renal 40.3% | OVCAR-8 ovarian 57.3% | SK-OV-3 ovarian 102% | IGROV1 ovarian 68.8% | OVCAR-3 ovarian 26.5% | HS 578T breast 55.7% | NCI/ADR-RES ovarian 90.3%
active: CCRF-CEM leukemia -29.6% | MOLT-4 leukemia -12.5% | SR leukemia -33.4% | RPMI-8226 leukemia -29.4% | OVCAR-5 ovarian -7.94% | OVCAR-4 ovarian -16%
